The nature of experiment [1]: compound effects on lung adenocarcinoma cell viability – A549, calcein-AM fluorescence, 48 h, basal, profiling panel (AID 1162). Further: test concentration not given here. As to conditions: higher = more signal.
Experiment [2] is described as follows: compound effects on differentiated 3T3-L1 adipocyte viability – cell-based, 3T3-L1 adipocytes, calcein-AM fluorescence, 48 h, basal, profiling panel (AID 1163). Further: test concentration not given here. As to conditions: 3T3-L1 adipocytes viability, higher = more signal.
Experiment [3] can be described thus: compound effects on hepatocellular carcinoma cell viability – HepG2, calcein-AM fluorescence, 48 h, basal, profiling panel (AID 1164). Further: test concentration not given here. The note with it: higher = more signal.
Experiment [4] is described as follows: compound effects on multiple myeloma cell viability – MM1S, calcein-AM fluorescence, 48 h, basal, profiling panel (AID 1165).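 Further: viability of MM1S multiple myeloma cells under basal unstimulated conditions; test concentration not given here.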 The note with it: higher = more signal.
The nature of experiment [5]: calcein-AM signal in unstimulated myeloma cells – cell-based, calcein-AM fluorescence, 48 h, PK04 Diversity Set, profiling panel (AID 1166).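 Further: cells grown under basal conditions without added stimulus; test concentration not given here.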 As to conditions: RPMI8226 myeloma viability, higher = more signal.
A short description of experiment [6]: JC-1 mitochondrial signal, unstimulated HepG2 cells – cell-based, JC-1 fluorescence, 24 h, 100 nL compound, profiling panel (AID 1167). Further: test concentration not given here. The note with it: HepG2 mitochondrial potential, higher = more signal.
The nature of experiment [7]: JC-1 mitochondrial signal, unstimulated adipocytes – cell-based, JC-1 fluorescence, 3T3-L1 adipocytes, 24 h, 100 nL compound, profiling panel (AID 1168). Further: test concentration not given here. As to conditions: JC-1 mitochondrial fluorescence, higher = more signal, called active from +8 up or from −8 down.
Experiment [8] is described as follows: JC-1 mitochondrial signal, unstimulated myeloma cells – cell-based, JC-1 fluorescence, RPMI8226, 24 h, 100 nL compound, profiling panel (AID 1169). Further: test concentration not given here. The note with it: JC-1 mitochondrial potential fluorescence, higher = more signal.
Experiment [9] can be described thus: JC-1 mitochondrial signal, unstimulated MM1S myeloma – cell-based, JC-1 fluorescence, 24 h, 100 nL compound, profiling panel (AID 1170). Further: test concentration not given here. The note with it: MM1S mitochondrial potential, higher = more signal.
Experiment [10] is described as follows: resazurin metabolic signal in A549 cells – cell-based, resazurin fluorescence, 24 h, PK04 Diversity Set, profiling panel (AID 1171). Further: test concentration not given here. As to conditions: A549 viability, higher = more signal, called active from +8 up or from −8 down. (In general: Resazurin is reduced to fluorescent resorufin, in cell work by metabolically active cells.)
Experiment [11] is described as follows: resazurin metabolic signal in HepG2 cells – cell-based, resazurin fluorescence, 24 h, PK04 Diversity Set, profiling panel (AID 1172). Further: test concentration not given here. As to conditions: HepG2 viability, higher = more signal.
Experiment [12] can be described thus: budding yeast growth changes without added modifier – OD600, strain BY4716, 24 h, basal condition, primary screen (AID 1173). The note with it: S. cerevisiae BY4716 growth, OD600, 24 h; higher = more signal, called active from +8 up or from −8 down.
Experiment [13] is described as follows: viability profiling in MM1S myeloma cells – cell-based, resazurin fluorescence, basal, 24 h, PK04 Diversity Set, profiling panel (AID 1174). Further: test concentration not given here. As to conditions: higher = more signal, called active from +8 up or from −8 down.
Experiment [14] has as its target Dihydroorotate dehydrogenase (quinone), mitochondrial (Plasmodium falciparum (isolate 3D7)) (UniProt Q08210). Description: inhibition of P. falciparum DHODH – biochemical, C-terminal His tag, absorbance 600 nm, primary screen (AID 1175).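 Further: recombinant parasite enzyme with a five histidine tag at its C terminus; test concentration not given here.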 The note with it: PfDHODH enzyme, DCIP absorbance 600 nm; higher = more signal, called active from +8 up or from −8 down.
Experiment [15] in a line: growth modulation of vineyard yeast isolate – strain RM11-1a, OD600, basal, 24 h, primary screen (AID 1177).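 Further: cultures grown under basal conditions with no added stressor; test concentration not given here.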 As to conditions: S. cerevisiae RM11-1a growth, OD600, 24 h; higher = more signal, called active from +8 up or from −8 down.
Experiment [16] is described as follows: growth of efflux-deficient E. coli DRC39 – strain DRC39, OD650, 24 h, E. coli filamentation inducers, primary screen (AID 1178).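 Further: growth measured as culture turbidity by optical density at 650 nm; test concentration not given here.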 As to conditions: E. coli DRC39 acrAB, higher = more signal, called active from +8 up or from −8 down.
A short description of experiment [17]: growth of efflux-deficient E. coli DRC39 – strain DRC39, OD650, 48 h, E. coli filamentation inducers, primary screen (AID 1179).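 Further: screen aims at cell division blockers that make cells filament.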 As to conditions: E. coli DRC39 delta-acrAB growth, higher = more signal, called active from +8 up or from −8 down.
Experiment [18] in a line: viability profiling in RPMI8226 myeloma cells – cell-based, resazurin fluorescence, basal, 24 h, PK04 Diversity Set, profiling panel (AID 1180).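 Further: RPMI8826 multiple myeloma cell line at 5000 cells per well; test concentration not given here.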 As to conditions: higher = more signal.
The target in experiment [19] is E3 ubiquitin-protein ligase XIAP (Homo sapiens) (UniProt P98170). In words: small molecules binding XIAP protein – biophysical, small-molecule microarray, fluorescence 635 nm, primary screen (AID 1181).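 Further: score merges 667 nm emission and signal to noise over triplicate slides.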 As to conditions: higher = more signal.

Activity calls are given as the source filed them.

Dihydroorotate dehydrogenase (quinone), mitochondrial (Plasmodium falciparum (isolate 3D7)), sequence (Q08210 whole entry, looked up): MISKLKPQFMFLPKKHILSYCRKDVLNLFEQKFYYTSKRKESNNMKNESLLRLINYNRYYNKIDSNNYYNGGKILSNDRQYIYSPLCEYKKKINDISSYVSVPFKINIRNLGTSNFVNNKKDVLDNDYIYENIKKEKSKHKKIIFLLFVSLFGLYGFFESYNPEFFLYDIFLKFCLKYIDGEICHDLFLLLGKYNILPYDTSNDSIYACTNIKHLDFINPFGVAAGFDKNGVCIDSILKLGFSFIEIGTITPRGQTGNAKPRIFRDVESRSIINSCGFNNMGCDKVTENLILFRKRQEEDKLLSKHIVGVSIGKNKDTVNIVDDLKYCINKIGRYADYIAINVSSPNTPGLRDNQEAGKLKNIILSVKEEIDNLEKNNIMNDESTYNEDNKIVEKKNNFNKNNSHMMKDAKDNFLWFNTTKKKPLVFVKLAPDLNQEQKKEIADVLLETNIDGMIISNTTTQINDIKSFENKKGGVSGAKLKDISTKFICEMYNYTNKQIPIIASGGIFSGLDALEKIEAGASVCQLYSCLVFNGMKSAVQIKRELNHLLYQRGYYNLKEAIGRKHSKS
E3 ubiquitin-protein ligase XIAP (Homo sapiens), sequence (P98170 whole entry, looked up): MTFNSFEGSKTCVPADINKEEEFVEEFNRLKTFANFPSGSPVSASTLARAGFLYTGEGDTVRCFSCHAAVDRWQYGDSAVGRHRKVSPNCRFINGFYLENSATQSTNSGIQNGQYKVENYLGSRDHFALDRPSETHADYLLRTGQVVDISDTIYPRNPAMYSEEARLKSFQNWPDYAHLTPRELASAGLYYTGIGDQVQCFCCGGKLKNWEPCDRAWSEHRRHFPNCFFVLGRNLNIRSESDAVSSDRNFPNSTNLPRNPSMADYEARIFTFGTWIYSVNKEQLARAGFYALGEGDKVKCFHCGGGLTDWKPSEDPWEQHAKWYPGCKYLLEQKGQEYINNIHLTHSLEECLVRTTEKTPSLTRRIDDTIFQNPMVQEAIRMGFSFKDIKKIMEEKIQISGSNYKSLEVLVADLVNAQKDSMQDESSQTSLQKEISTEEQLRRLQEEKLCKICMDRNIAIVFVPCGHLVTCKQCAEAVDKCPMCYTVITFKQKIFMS

On to `CC(=O)NCCCC[C@@H]1NC(=O)[C@@H]2C[C@H](C(=O)NCCCCCNC(=O)CS)[C@H](c3ccc(O)cc3)N2C1=O`, for which the z-score in experiment [1] was 1.69; in experiment [2], 0.349; in experiment [3], -0.0748; in [4], 0.372; in experiment [5] it was 1.33; in experiment [6] it was 1.36. In addition, the z-score was 0.985 (inactive) in experiment [7]; -0.418 in experiment [8]; -0.559 in experiment [9]; 1.46 (inactive) in experiment [10]; 1.25 in experiment [11]; -0.774 (inactive) in experiment [12]. Moreover, the z-score in [13] is 1.19 (inactive); in [15], -3.21 (inactive); in experiment [16], 2.5 (inactive); in [17] it was 2.03 (inactive); in experiment [18], 0.833. In addition, the composite z-score is -0.961 (inactive) in experiment [14] and -0.131 in [19].

On to `C=CC[C@@]12N=C(c3ccc(OCCCO)cc3)O[C@@H]1c1ccccc1CN(Cc1ccccc1)C2=O`, for which the z-score in experiment [1] was -0.843; in experiment [2], 2.38; in experiment [3], -1.92; in experiment [4], -3.46; in [5] it was -4.51; in [6], 0.0441. The z-score in experiment [7] is -0.218 (inactive); in [8], -1.36; in [9] it was -1.45; in experiment [10] it was -1.9 (inactive); in experiment [11] it was -0.806; in [12], -0.251 (inactive). The z-score was -3.75 (inactive) in experiment [13]; 1.77 (inactive) in experiment [15]; 1.4 (inactive) in experiment [16]; 0.485 (inactive) in experiment [17]; -3.21 in [18]. Moreover, the composite z-score in experiment [14] is 1.27 (inactive); in experiment [19], -0.0473.

Consider `O=C1O[C@@H](c2ccccc2)[C@@H](c2ccccc2)N2[C@@H](c3ccc(O)cc3)[C@]3(C(=O)Nc4ccccc43)[C@@H](C(=O)N3CCN(c4ncccn4)CC3)[C@H]12`, for which the z-score is 0.661 in experiment [1]; -0.957 in experiment [2]; 1.15 in [3]; -1.16 in experiment [4]; -1.77 in experiment [5]; -0.235 in experiment [6]. In addition, the z-score is 1.72 (inactive) in experiment [7]; -0.455 in experiment [8]; -0.618 in [9]; -0.133 (inactive) in experiment [10]; 0.838 in experiment [11]; -0.863 (inactive) in [12]. The z-score in [13] was -0.798 (inactive); in experiment [15] it was -0.0045 (inactive); in experiment [16], 0.208 (inactive); in experiment [17], 1.05 (inactive); in experiment [18], -0.442. Further, the composite z-score in experiment [14] is -0.63 (inactive); in experiment [19] it was -0.311.

Turning to `CN(C)C(=O)[C@@]1(Cc2ccccc2N=[N+]=[N-])N=C(c2ccc(OCCCO)cc2)O[C@H]1c1ccccc1CN=[N+]=[N-]`, the z-score was -0.996 in experiment [1]; 1.16 in experiment [2]; -1.23 in experiment [3]; -2.91 in [4]; -3.39 in [5]; 2.17 in experiment [6]. Moreover, the z-score in experiment [7] was 0.618 (inactive); in [8], -0.904; in experiment [9] it was -0.679; in experiment [10] it was 0.276 (inactive); in experiment [11], 1.12; in experiment [12], -1.4 (inactive). The z-score in experiment [13] was -0.437 (inactive); in [15], -0.726 (inactive); in experiment [16], 2.45 (inactive); in [17], 0.842 (inactive); in experiment [18], -1.67. Moreover, the results for the composite z-score in experiment [14] and in experiment [19] were -0.812 (inactive) and 0.229, respectively.

Consider `Cc1ccc(S[C@]2(C(=O)NCCCN(C)C)CC(=O)N(C3CCCCC3)[C@@H]2c2ccc(CO)cc2I)cc1`, for which the z-score in [1] is -0.272; in [2], 1.8; in experiment [3], -4.31; in experiment [4], -3.25; in [5], -3.08; in [6], 1.8. Also, the z-score was 0.794 (inactive) in experiment [7]; -0.644 in experiment [8]; -1.84 in experiment [9]; -0.835 (inactive) in experiment [10]; -1.37 in [11]; -2.6 (inactive) in experiment [12]. For the same compound, the z-score was -7.69 (inactive) in [13]; 1.25 (inactive) in experiment [15]; -0.0999 (inactive) in [16]; -0.737 (inactive) in [17]; -5.11 in experiment [18]. The composite z-score is 0.895 (inactive) in experiment [14] and -0.0636 in [19].

Values taken from PubChem BioAssay.
